PubChem BioAssay AID1159580 (chemical genetic matrix, 2015)
The campaign covered roughly 5,500 compounds. About 2,000 (36%) were called active. Inconclusive results (about 18%) are left out. Cut-off read from the data, not from the text of the source: active = normalized growth mostly below about 0.91 (no sharp cut-off); inconclusive = no clear call, values can overlap the other calls; inactive = mostly above about 0.92. Some of the results follow.

Assay: chemical genetic growth profiling, strain panel (AID 1159580);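 note: tested at 20 µM; growth read once vehicle control cultures reached saturation at 30 °C; 1 = growth at the plate median or of vehicle wells; lower values mean less growth of the strain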
Details: growth OD

Measured: normalized growth

COC1=C[C@@H]2[C@@H]3Cc4ccc(OC)c(O)c4[C@]2(CCN3C)CC1=O
inactive: S. cerevisiae deletion strains, locus YJR075W, strain HOC1, stronger effect = lower value 0.928 | S. cerevisiae deletion strains, locus YKL009W, strain mrt4, stronger effect = lower value 0.978 | S. cerevisiae deletion strains, locus YKL068W, stronger effect = lower value 0.977 | S. cerevisiae deletion strains, locus YKL085W, strain MDH1 (second series), stronger effect = lower value 0.979 | S. cerevisiae deletion strains, locus YKL085W, strain MDH1, stronger effect = lower value 0.979 | S. cerevisiae deletion strains, locus YKL160W, strain elf1, stronger effect = lower value 0.996 | S. cerevisiae deletion strains, locus YKL190W, strain CNB1, stronger effect = lower value 0.977 | S. cerevisiae deletion strains, locus YKR001C, strain vps1, stronger effect = lower value 0.992 | S. cerevisiae deletion strains, locus YKR026C, strain gcn3, stronger effect = lower value 1 | S. cerevisiae deletion strains, locus YKR091W, strain srl3, stronger effect = lower value 0.984 | S. cerevisiae deletion strains, locus YLL001W, strain dnm1, stronger effect = lower value 0.997 | S. cerevisiae deletion strains, locus YLL026W, stronger effect = lower value 0.982 | S. cerevisiae deletion strains, locus YLL041C, strain sdh2, stronger effect = lower value 1 | S. cerevisiae deletion strains, locus YLR027C, strain aat2, stronger effect = lower value 1 | S. cerevisiae deletion strains, locus YLR039C, strain RIC1, stronger effect = lower value 0.98 | S. cerevisiae deletion strains, locus YLR058C, strain SHM2, stronger effect = lower value 0.976 | S. cerevisiae deletion strains, locus YLR102C, strain apc9, stronger effect = lower value 0.971 | S. cerevisiae deletion strains, locus YLR113W, strain HOG1, stronger effect = lower value 1.01 | S. cerevisiae deletion strains, locus YLR221C, strain rsa3, stronger effect = lower value 0.993 | S. cerevisiae deletion strains, locus YLR258W, strain gsy2, stronger effect = lower value 0.987 | S. cerevisiae deletion strains, locus YLR262C, strain YPT6 (second series), stronger effect = lower value 0.999 | S. cerevisiae deletion strains, locus YLR262C, strain YPT6, stronger effect = lower value 0.926 | S. cerevisiae deletion strains, locus YLR268W, strain sec22, stronger effect = lower value 0.967 | S. cerevisiae deletion strains, locus YLR320W, strain mms22, stronger effect = lower value 1 | S. cerevisiae deletion strains, locus YLR330W, strain CHS5, stronger effect = lower value 0.999 | S. cerevisiae deletion strains, locus YLR342W, strain FKS1 (second series), stronger effect = lower value 1.03 | S. cerevisiae deletion strains, locus YLR342W, strain FKS1, stronger effect = lower value 1 | S. cerevisiae deletion strains, locus YLR357W, strain rsc2, stronger effect = lower value 0.943 | S. cerevisiae deletion strains, locus YLR370C, strain arc18, stronger effect = lower value 1 | S. cerevisiae deletion strains, locus YLR371W, strain rom2, stronger effect = lower value 0.952 | S. cerevisiae deletion strains, locus YLR384C, strain iki3, stronger effect = lower value 0.987 | S. cerevisiae deletion strains, locus YLR418C, strain cdc73, stronger effect = lower value 0.969 | S. cerevisiae deletion strains, locus YML016C, strain PPZ1, stronger effect = lower value 0.979 | S. cerevisiae deletion strains, locus YML032C, strain rad52, stronger effect = lower value 0.985 | S. cerevisiae deletion strains, locus YML120C, strain ndi1, stronger effect = lower value 1 | S. cerevisiae deletion strains, locus YML124C, strain tub3, stronger effect = lower value 0.986 | S. cerevisiae deletion strains, locus YMR058W, strain fet3, stronger effect = lower value 1.01 | S. cerevisiae deletion strains, locus YMR078C, strain ctf18, stronger effect = lower value 0.977 | S. cerevisiae deletion strains, locus YMR125W, strain sto1, stronger effect = lower value 0.975 | S. cerevisiae deletion strains, locus YMR129W, stronger effect = lower value 1 | S. cerevisiae deletion strains, locus YMR205C, strain PFK2, stronger effect = lower value 0.985 | S. cerevisiae deletion strains, locus YMR231W, strain pep5, stronger effect = lower value 0.995 | S. cerevisiae deletion strains, locus YMR263W, strain SAP30, stronger effect = lower value 0.962 | S. cerevisiae deletion strains, locus YMR307W, strain GAS1, stronger effect = lower value 1.03 | S. cerevisiae deletion strains, locus YNL067W, strain RPL9B, stronger effect = lower value 0.988 | S. cerevisiae deletion strains, locus YNL071W, strain lat1, stronger effect = lower value 0.996 | S. cerevisiae deletion strains, locus YNL128W, strain TEP1, stronger effect = lower value 0.961 | S. cerevisiae deletion strains, locus YNL153C, strain GIM3, stronger effect = lower value 0.96 | S. cerevisiae deletion strains, locus YNL183C, strain NPR1, stronger effect = lower value 0.959 | S. cerevisiae deletion strains, locus YNL209W, strain ssb2, stronger effect = lower value 1.01 | S. cerevisiae deletion strains, locus YNL233W, strain BNI4, stronger effect = lower value 0.979 | S. cerevisiae deletion strains, locus YNL248C, strain rpa49, stronger effect = lower value 0.978 | S. cerevisiae deletion strains, locus YNL250W, strain rad50, stronger effect = lower value 0.981 | S. cerevisiae deletion strains, locus YNL271C, strain bni1, stronger effect = lower value 0.988 | S. cerevisiae deletion strains, locus YNL298W, strain CLA4, stronger effect = lower value 0.96 | S. cerevisiae deletion strains, locus YNL307C, strain MCK1, stronger effect = lower value 0.989 | S. cerevisiae deletion strains, locus YNL322C, strain KRE1 (second series), stronger effect = lower value 0.975 | S. cerevisiae deletion strains, locus YNL322C, strain KRE1, stronger effect = lower value 0.98 | S. cerevisiae deletion strains, locus YNR049C, strain mso1, stronger effect = lower value 1.01 | S. cerevisiae deletion strains, locus YNR052C, strain pop2, stronger effect = lower value 0.982 | S. cerevisiae deletion strains, locus YOL006C, strain TOP1, stronger effect = lower value 0.942 | S. cerevisiae deletion strains, locus YOL012C, strain htz1 2.19 | S. cerevisiae deletion strains, locus YOL147C, strain pex11, stronger effect = lower value 0.992 | S. cerevisiae deletion strains, locus YOR001W, strain rrp6, stronger effect = lower value 1.01 | S. cerevisiae deletion strains, locus YOR061W, strain CKA2, stronger effect = lower value 0.962 | S. cerevisiae deletion strains, locus YOR069W, strain VPS5, stronger effect = lower value 0.987 | S. cerevisiae deletion strains, locus YOR070C, strain gyp1, stronger effect = lower value 0.986 | S. cerevisiae deletion strains, locus YOR080W, strain dia2, stronger effect = lower value 0.999 | S. cerevisiae deletion strains, locus YOR083W, strain WHI5, stronger effect = lower value 0.974 | S. cerevisiae deletion strains, locus YOR106W, strain vam3, stronger effect = lower value 0.997 | S. cerevisiae deletion strains, locus YOR136W, strain idh2, stronger effect = lower value 0.988 | S. cerevisiae deletion strains, locus YOR144C, strain elg1, stronger effect = lower value 0.986 | S. cerevisiae deletion strains, locus YOR184W, strain ser1, stronger effect = lower value 0.99 | S. cerevisiae deletion strains, locus YOR231W, strain MKK1, stronger effect = lower value 0.998 | S. cerevisiae deletion strains, locus YOR265W, strain rbl2, stronger effect = lower value 1.01 | S. cerevisiae deletion strains, locus YOR270C, strain vph1, stronger effect = lower value 0.996 | S. cerevisiae deletion strains, locus YOR290C, strain snf2, stronger effect = lower value 0.987 | S. cerevisiae deletion strains, locus YOR316C, strain cot1, stronger effect = lower value 0.965 | S. cerevisiae deletion strains, locus YPL051W, strain arl3, stronger effect = lower value 0.985 | S. cerevisiae deletion strains, locus YPL055C, strain LGE1, stronger effect = lower value 0.9 | S. cerevisiae deletion strains, locus YPL078C, strain atp4, stronger effect = lower value 0.983 | S. cerevisiae deletion strains, locus YPL106C, strain sse1, stronger effect = lower value 0.961 | S. cerevisiae deletion strains, locus YPL240C, strain hsp82, stronger effect = lower value 0.985 | S. cerevisiae deletion strains, locus YPL241C, strain CIN2, stronger effect = lower value 0.985 | S. cerevisiae deletion strains, locus YPL256C, strain CLN2, stronger effect = lower value 1.02 | S. cerevisiae deletion strains, locus YPR119W, strain clb2, stronger effect = lower value 0.984 | S. cerevisiae deletion strains, locus YPR141C, strain kar3, stronger effect = lower value 0.945 | S. cerevisiae deletion strains, locus YPR163C, strain tif3, stronger effect = lower value 0.983 | S. cerevisiae deletion strains, locus YPR167C, strain met16, stronger effect = lower value 0.979 | S. cerevisiae deletion strains, strain wtn01, stronger effect = lower value 0.992 | S. cerevisiae strains, strain wild type, stronger effect = lower value 0.992
